The list is not random: actives were taken first. Their share in the collection is about 10%.
PNC assembly inh: inhibitors of perinucleolar compartment assembly | PC3M PTB-GFP, PNC prevalence imaging, 16 h; stronger effect = lower value | activity change (PNC), negative = inhibition, % at 10 µM | 140,000 compounds, 3.1% hits | AID 2417;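 active means readout at or below -70, meaning at least 70% loss of cells showing the perinucleolar compartment, a nuclear body marking cancer cells; inconclusive means readout between -30 and a set limit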;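 further: plate controls were DMSO wells for no effect and camptothecin positive control wells for full effect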
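Read-out is percentage of cells bearing a perinucleolar compartment, from automated 20x imaging of fixed, Hoechst-stained PC3M PTB-GFP cells. Cells were seeded 4 h, then exposed 16 h to compound (23 nl of library stock) in duplicate plates.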
ALDH1A1 inh: inhibitors of human aldehyde dehydrogenase 1A1. P00352. Purified ALDH1A1, NADH fluorescence, propionaldehyde substrate. Potency, µM (titrated, usually from 75.3 µM), for inactives: at the highest dose activity, negative = inhibition, usual class: inhibitors. 220,000 compounds, 7.3% hits;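 further: potency means the concentration at half of the fitted maximal effect; plate controls were no enzyme wells and a reference inhibitor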
Target sequence (P00352 whole entry, looked up): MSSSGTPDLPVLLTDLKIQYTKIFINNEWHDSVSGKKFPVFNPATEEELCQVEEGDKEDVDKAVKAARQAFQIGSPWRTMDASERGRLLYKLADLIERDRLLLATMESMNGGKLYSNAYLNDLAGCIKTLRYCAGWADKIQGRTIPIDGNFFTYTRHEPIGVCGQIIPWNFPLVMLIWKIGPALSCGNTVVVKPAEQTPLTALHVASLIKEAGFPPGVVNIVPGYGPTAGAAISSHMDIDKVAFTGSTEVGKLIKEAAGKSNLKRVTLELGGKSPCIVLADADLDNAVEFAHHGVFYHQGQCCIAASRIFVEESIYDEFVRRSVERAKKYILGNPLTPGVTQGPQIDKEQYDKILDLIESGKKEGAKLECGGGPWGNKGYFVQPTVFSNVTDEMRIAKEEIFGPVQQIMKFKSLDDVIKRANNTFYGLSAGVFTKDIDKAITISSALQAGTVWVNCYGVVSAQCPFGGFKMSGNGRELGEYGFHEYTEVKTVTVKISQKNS
LMNA splice mod: modulators of lamin A splicing | HeLa LMNA splicing GFP/RFP minigene ratio, 48 h | Potency, µM (top dose mostly 46.1 µM), for the others: top-dose ratio change, negative = inhibition, most hits filed as inhibitors | 200,000 compounds, 0.01% hits | AID 1487; active means well fitted inhibition curve with a large enough effect in the signal ratio, with a control signal flat, not every such curve was filed as active; inconclusive means small, poorly fitted or top-dose-only effect, or effect the other way, or a change in a side signal; the % refers to the signal ratio; further: potency means the concentration at half of the fitted maximal effect
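Read-out is the ratio of GFP to DsRed2 object intensity, acquired by 488 nm laser-scanning cytometry on HeLa lamin A-EGFP minigene reporter cells. Compound incubation 48 hrs at 37 °C in Opti-MEM with 2% FBS; DMSO 0.5% final.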
HPGD inh: HPGD (human) dehydrogenase inhibition. P15428. purified HPGD, NADH fluorescence kinetic, PGE2 substrate. Potency, µM, inactives show at the highest dose activity change, negative = inhibition, hits mostly inhibitors. 150,000 compounds, 4.3% hits. AID 894; further: potency means the concentration at half of the fitted maximal effect
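NADH formation kinetics: reaction with 30 uM PGE2 and 1 mM NAD+ (final), 20 nM enzyme, Tris-HCl pH 8 with Tween 20, after 15 min compound preincubation at room temperature. Fluorescence change, last versus first of five reads.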
Luc counter: blocks Kinase-Glo luciferase, a counter-screen artifact. Potency, µM (doses to about 38.3 µM), for inactives: at the highest dose activity change, negative = inhibition, actives largely listed as inhibitors. AID 1379. Kinase-Glo luciferase, ATP luminescence, 8 min. 200,000 compounds, 0.28% hits. Q27757; active means well fitted inhibition curve with a large enough effect; inconclusive means small, poorly fitted or top-dose-only effect; further: potency means the concentration at half of the fitted maximal effect; nearly all actives have a fitted effect of over 60% in size
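Recombinant Kinase-Glo luciferase, 10 uM ATP (linear range), luciferin; imidazole pH 7.2 / KCl / MgCl2 / Tween / BSA buffer; 8 min RT; luminescence.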
Starred values were filed as active, the others as inactive; ? = inconclusive; nt = no result shown; ! = a repeat was not active; [ ] = dose if it differs, or a comment. Unless noted, the call rests on the fitted dose curve; in most records, active means well fitted inhibition curve with a large enough effect (not every such curve was filed as active); inconclusive means small, poorly fitted or top-dose-only effect, or another doubt; inactive means no such curve, though single readings can be large or run the other way. Unless noted, on the % scale 0 is the no-effect control and ±100 the full control effect.

SMILES	PNC assembly inh	ALDH1A1 inh	LMNA splice mod	HPGD inh	Luc counter
Cc1cc([N+](=O)[O-])c(C)c(Br)c1C	nt	-3%[13.5 µM]	nt	-11%	0%[7.66 µM]
CC(=O)OC/C=C(C)/C=C/C=C(C)/C=C/C1=C(C)CCCC1(C)C	nt	22µM*!	nt	-6%	2%[39.9 µM]
Clc1ccc(Cl)c(-c2nn3c(COc4ccccc4)nnc3s2)c1	-2	3.5µM*	4%	10µM*	1%
Cc1c(NC(=S)NC(=O)c2sc3ccccc3c2Cl)cccc1C(=O)O	nt	25µM*	-17%[46 µM]	nt	-1%
O=C(O)CN1C(=O)/C(=C/C=C/c2ccccc2)SC1=S	nt	?	?	nt	-1%
CO[C@@H](C(C)C)[C@@H](C)[C@@H]1OC(=O)C[C@@H]1O	nt	2%[13.5 µM]	nt	nt	nt
Cc1ccc(C(=O)c2oc3ccccc3c2NC(=O)c2cc(-c3ccccc3)on2)cc1F	nt	nt	20%[46 µM]	nt	nt
O=C(Nc1ccc(N2CCOCC2)c(C(=O)O)c1)c1ccc(Br)cc1	nt	nt	-9%[46 µM]	nt	nt
COc1c(CO)cc(CO)cc(CO)c1=O	nt	-3%	nt	-3%	-1%
CC(/C=N/NC(=S)Nc1cccc(S(=O)(=O)N(C)C)c1)c1ccccc1 (centres undefined)	22	7.9µM*	-12%	35µM*	-2%
CCCCn1nnnc1NCc1ccc(N(CC)CC)cc1	-22	9%	6%	2%	-4%
O=C(CCCCCn1c(=S)[nH]c2ccc(Br)cc2c1=O)NCC1CCCO1 (centres undefined)	1	-7%	0%	2.8µM*	3%
COc1c(O)c(O)cc2c1oc1c3ccccc3oc(=O)c21	nt	?	nt	13µM*	2%
O=C(Nc1ccc(OC(F)F)c(Cl)c1)Nc1ccc2c(c1)OCO2	-87*	0%	?	-7%	0%
Oc1cccc(O)c1O	nt	1.5µM*	?	10µM*	nt
CCCN(CC(=O)Nc1ccc(C(C)=O)cc1)CC(=O)Nc1ccccc1C	nt	14µM*	-5%[46 µM]	nt	0%
CC(=O)N[C@@H](CC(=O)O)C(=O)N[C@@H](CCC(=O)O)C(=O)O	nt	7%	?	-5%	1%
COc1ccccc1CN1CCC2(CC1)CCN(S(C)(=O)=O)CC2	nt	-8%	nt	1%	-4%
COC(=O)c1ccc2c(=O)n(-c3ccccc3)c(SCN3C(=O)c4ccccc4C3=O)nc2c1	?	13µM*	?	-11%	-4%
O=c1[nH]c(=O)n(CCO)c2nnn(Cc3ccccc3)c12	?	-9%	-10%	28µM*	-3%
COC(=O)CC1C(C)(C)C(=O)C2CC3=C(CC[C@]4(C)C3=CC(=O)OC4c3ccoc3)[C@@]1(C)C2=O (some centres undefined)	nt	5%	16%	-10%	0%
COc1ccc(-c2noc(CSc3nc(-c4ccccc4)cc(=O)[nH]3)n2)cc1	?	-1%	6%	-14%	-5%
O=C(Nc1ccnc(-c2ccncc2)n1)c1ccc(F)cc1	nt	10%	6%[9.22 µM]	nt	5%
NCCCc1ccc2oc3ccccc3c2c1	nt	11%[13.5 µM]	nt	-13%	-5%[7.66 µM]
c1ccc(CC2CCN(c3nnnn3-c3ccccc3)CC2)cc1	-10	8.9µM*	?	-21%	1%
SMILES	PNC assembly inh	ALDH1A1 inh	LMNA splice mod	HPGD inh	Luc counter
COc1ccccc1C(=O)OCc1cc(=O)n2nc(C(C)C)sc2n1	nt	nt	-4%[46 µM]	nt	nt
C=CCOc1ccc(C2NC(=S)NC(C)=C2C(=O)c2ccccc2)cc1OC (centres undefined)	75	?	-5%	-20%	3%
COc1cc(/C=C2\SC(=N)N(c3ccc4c(c3)OCO4)C2=O)cc(OC)c1O	-9	9%	-2%	4µM*	1%
Cc1ccc(-c2nn(-c3ccccc3)cc2C(=O)N2CCOCC2)cc1C	nt	10µM*	-18%[46 µM]	nt	5%
O=c1oc2ccccc2cc1O	nt	1%	nt	18µM*	-6%
CN(Cc1ccccc1)C(=O)CSc1nc2ccsc2c(=O)n1-c1ccc(F)cc1	nt	nt	9%[46 µM]	nt	nt
O=C(COc1ccc(S(=O)(=O)NC2CCCCC2)cc1Cl)NCc1ccc2c(c1)OCO2	2	-4%	?	-21%	17%
O=C1c2ccccc2C(=O)N1CCCCN(C(=O)c1ccco1)c1ccc(Cl)cc1	4	7.9µM*	-7%	-10%	2%
Cc1noc(C)c1-c1nc(N(C)C)c2ccccc2n1	nt	?	-3%	nt	nt
COc1ccc(-c2nc(C#N)c(NCCc3ccccc3)o2)cc1	-100*	?	-11%	?	0%
Cc1cc(C)nc(SC2c3cccc4cccc(c34)C2NS(=O)(=O)c2ccccc2)n1 (centres undefined)	-30	?	?	-12%	1%
Cc1cccc(N2CCN(C(=S)c3ccc([N+](=O)[O-])cc3)CC2)c1	-27	2.5µM*	?	7.9µM*	-1%
CC1CCCN(c2ccc(C(=O)NCC3CCCO3)cn2)C1 (centres undefined)	6	-12%	-4%	11µM*	0%
O=C1C2C3C=CC(C2C(=O)N1CCCO)C1C2C(=O)N(CCCO)C(=O)C2C31 (centres undefined)	17	4.5µM*	14%	-12%	1%
COCCn1c(C)cc(O)c(C(c2ccccc2)N2CCN(c3ccc(F)cc3)CC2)c1=O (centres undefined)	nt	nt	17%[46 µM]	nt	nt
CCN(CC)S(=O)(=O)c1ccc(N2CCOCC2)c(NC(=O)c2ccccc2F)c1	nt	?	nt	nt	0%
O=C(Nc1ccccn1)c1onc2c1CCCC2	?	-12%	-8%	-1%	13µM*
COc1ccc(-n2c(SCC(=O)Nc3ccc4c(c3)OCO4)nc3c(c2=O)SCC3)cc1	15	?	-5%	?	16%
COc1ccccc1C1C=C(c2ccc(C)cc2)Nc2nnnn21 (centres undefined)	-8	14µM*	?	-15%	0%
CC(=O)c1c(CC(=O)O)[nH]n(-c2nc3ccccc3s2)c1=O	0	-73%	4%	?	6.3µM*
CCCNC(=O)c1nnsc1Sc1ccc(Cl)cc1	nt	-5%	-5%[9.22 µM]	nt	-1%
CC1(C)CC(NC(=O)c2ccc3c(c2)OCO3)CC(C)(C)N1	-1	-14%	9%	-28%	-4%
